# From PubChem BioAssay (Tox21)
# Values without a mark were called inactive. The source made the active and inactive calls. The call rests on the fitted dose curve; in most records, active means well fitted curve in the direction sought with a large enough effect in the repeat runs; inconclusive means weak or mixed curves; inactive means flat fitted curve, though single readings scatter.
# Assay: qHTS assay to test for compound auto fluorescence at 590 nm (red) in HEK293 cell free culture (AID 720683)
# Settings: cell-free medium autofluorescence, Ex540/Em590 red; series mostly up to 91.3 µM
# In short: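 Red-channel autofluorescence of compounds in culture medium (DMEM, 10% FBS), no cells, measured at 540/590 nm. Rose Bengal sodium is the reference fluorophore for equivalence.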
# On the % scale 0 is the no-effect control and ±100 the full control effect.
row,SMILES,outcome
1,CCOc1cccc(N)c1,inactive
2,CC(C)=CCC/C(C)=C/COC=O,inactive
3,CO[Si](CCCn1c(=O)n(CCC[Si](OC)(OC)OC)c(=O)n(CCC[Si](OC)(OC)OC)c1=O)(OC)OC,inactive
4,C[C@]12CCC(=O)C=C1CC[C@H]1[C@@H]3CC[C@](O)(C(=O)CO)[C@@]3(C)C[C@H](O)[C@@]12F,inactive
5,CC/C(C)=N\O[Si](C)(O/N=C(\C)CC)O/N=C(\C)CC,inactive
6,C=Cc1ccc(C(C)(C)C)cc1,inactive
7,CC(C)[C@H]1CC[C@H](C)C[C@@H]1O,inactive
8,CC(=O)C(C)O (stereo unspecified),inactive

# Assay: qHTS assay to test for compound auto fluorescence at 590 nm (red) in HepG2 cell free culture (AID 720684)
# Settings: cell-free medium autofluorescence, red 540/590 nm; series mostly up to 91.3 µM
# In short: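 Cell-free; medium MEM + 10% FBS; compound or DMSO added by pintool; read Ex 540/Em 590 nm; Rose Bengal sodium as red reference fluorophore.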
SMILES,outcome,"fluorescence, % of Rose Bengal"
C=C(C)[C@@H]1CC=C(C)CC1,inactive,–
COS(=O)(=O)O,inactive,–
O=NN(CCCl)C(=O)NC1CCCCC1,inactive,–
CCCCCCCCCCCCCBr,inactive,–
CC1(C)[C@H]2CC[C@](C)(C2)[C@H]1O,inactive,–
C[C@H]1[C@@H](c2ccccc2)NC(=O)N1C,inactive,–
O=S(=O)(O)c1ccc2c(N=Nc3ccc(S(=O)(=O)O)c4ccccc34)c(O)c(S(=O)(=O)O)cc2c1,inactive,–
CCO[Si](CC)(OCC)OCC,inactive,–
C[C@@H](O)C(=O)O,inactive,–
O=C(O)CONC(=O)c1ccccc1,inactive,–
O=C=NCC1CCCC(CN=C=O)C1 (stereo unspecified),inactive,–
O=C(O)[C@H](O)c1ccccc1,inactive,–
c1ccc2c(CC3=NCCN3)cccc2c1,inactive,–
CN1CCOC(c2ccccc2)c2ccccc2C1 (stereo unspecified),–,0.115% [at 18.6 µM]
CC(C)OC(=O)OCOP(=O)(CO[C@H](C)Cn1cnc2c(N)ncnc21)OCOC(=O)OC(C)C,inactive,–
C=CC(=O)CCCCC,inactive,–
COC(=O)c1cccc(Cl)c1,inactive,–

SMILES,outcome,"fluorescence, % of Rose Bengal"
Cn1nnc2c(C(N)=O)ncn2c1=O,inactive,–
N#Cc1cscn1,inactive,–
Cn1c(=O)c2c(ncn2CCO)n(C)c1=O,inactive,–
NCc1ccc(S(N)(=O)=O)cc1,–,0.496% [at 18.6 µM]
CCCCCCC1(C)CCC(=O)O1 (stereo unspecified),inactive,–
Cc1cc(-c2ccccc2)nnc1NCCN1CCOCC1,inactive,–
O=C(O)CSCC(=O)NC1CCSC1=O (stereo unspecified),inactive,–
CC(C)(CO)C(O)C(=O)NCCCO (stereo unspecified),inactive,–
C=CC(=O)OCC1CCCO1 (stereo unspecified),inactive,–
CCOc1cccc(N)c1,inactive,–
CC(C)=CCC/C(C)=C/COC=O,inactive,–
CO[Si](CCCn1c(=O)n(CCC[Si](OC)(OC)OC)c(=O)n(CCC[Si](OC)(OC)OC)c1=O)(OC)OC,inactive,–
C[C@]12CCC(=O)C=C1CC[C@H]1[C@@H]3CC[C@](O)(C(=O)CO)[C@@]3(C)C[C@H](O)[C@@]12F,inactive,–
CC/C(C)=N\O[Si](C)(O/N=C(\C)CC)O/N=C(\C)CC,inactive,–
C=Cc1ccc(C(C)(C)C)cc1,inactive,–
CC(C)[C@H]1CC[C@H](C)C[C@@H]1O,inactive,–
CC(=O)C(C)O (stereo unspecified),inactive,–

# Assay: qHTS assay to test for compound auto fluorescence at 460 nm (blue) in HepG2 cell free culture (AID 720685)
# Settings: Cell-free culture medium, blue autofluorescence 405/460 nm; series mostly up to 91.3 µM
# In short: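 Cell-free plates of MEM plus 10% FBS received 23 nL compound or DMSO vehicle; blue-channel (405/460 nm) intensity scored against triamterene as reference fluorophore.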
SMILES,outcome,"fluorescence, % of fluorescent control"
C=C(C)[C@@H]1CC=C(C)CC1,inactive,–
COS(=O)(=O)O,inactive,–
O=NN(CCCl)C(=O)NC1CCCCC1,inactive,–
CCCCCCCCCCCCCBr,inactive,–
CC1(C)[C@H]2CC[C@](C)(C2)[C@H]1O,inactive,–
C[C@H]1[C@@H](c2ccccc2)NC(=O)N1C,inactive,–
O=S(=O)(O)c1ccc2c(N=Nc3ccc(S(=O)(=O)O)c4ccccc34)c(O)c(S(=O)(=O)O)cc2c1,inactive,–
CCO[Si](CC)(OCC)OCC,inactive,–
C[C@@H](O)C(=O)O,inactive,–
O=C(O)CONC(=O)c1ccccc1,inactive,–
O=C=NCC1CCCC(CN=C=O)C1 (stereo unspecified),inactive,–
O=C(O)[C@H](O)c1ccccc1,inactive,–
c1ccc2c(CC3=NCCN3)cccc2c1,inactive,–
CN1CCOC(c2ccccc2)c2ccccc2C1 (stereo unspecified),–,-0.0245% [at 18.6 µM]
CC(C)OC(=O)OCOP(=O)(CO[C@H](C)Cn1cnc2c(N)ncnc21)OCOC(=O)OC(C)C,inactive,–
C=CC(=O)CCCCC,inactive,–
COC(=O)c1cccc(Cl)c1,inactive,–

SMILES,outcome,"fluorescence, % of fluorescent control"
Cn1nnc2c(C(N)=O)ncn2c1=O,inactive,–
N#Cc1cscn1,inactive,–
Cn1c(=O)c2c(ncn2CCO)n(C)c1=O,inactive,–
NCc1ccc(S(N)(=O)=O)cc1,–,0.0628% [at 18.6 µM]
CCCCCCC1(C)CCC(=O)O1 (stereo unspecified),inactive,–
Cc1cc(-c2ccccc2)nnc1NCCN1CCOCC1,inactive,–
O=C(O)CSCC(=O)NC1CCSC1=O (stereo unspecified),inactive,–
CC(C)(CO)C(O)C(=O)NCCCO (stereo unspecified),inactive,–
C=CC(=O)OCC1CCCO1 (stereo unspecified),inactive,–
CCOc1cccc(N)c1,inactive,–
CC(C)=CCC/C(C)=C/COC=O,inactive,–
CO[Si](CCCn1c(=O)n(CCC[Si](OC)(OC)OC)c(=O)n(CCC[Si](OC)(OC)OC)c1=O)(OC)OC,inactive,–
C[C@]12CCC(=O)C=C1CC[C@H]1[C@@H]3CC[C@](O)(C(=O)CO)[C@@]3(C)C[C@H](O)[C@@]12F,inactive,–
CC/C(C)=N\O[Si](C)(O/N=C(\C)CC)O/N=C(\C)CC,inactive,–
C=Cc1ccc(C(C)(C)C)cc1,inactive,–
CC(C)[C@H]1CC[C@H](C)C[C@@H]1O,inactive,–
CC(=O)C(C)O (stereo unspecified),inactive,–
